Reference: PubChem BioAssay AID1159580 (chemical genetic matrix, 2015)
Screen size: about 5,500 compounds; about 2,000 (36%) were called active. Inconclusive results (about 18%) are left out. Rule as the data show it: active = normalized growth mostly below about 0.91 (no sharp cut-off); inconclusive = no clear call, values can overlap the other calls; inactive = mostly above about 0.92. This is one part of the list.

Assay: chemical genetic growth profiling, strain panel (AID 1159580);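 also: tested at 20 µM; growth read once vehicle control cultures reached saturation at 30 °C; 1 = growth at the plate median or of vehicle wells; lower values mean less growth of the strain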
Conditions: growth OD

Measured: normalized growth

C=C[C@@](C)(O)CCC1C(=C)CCC2[C@@](C)(CO)CCC[C@]12C (some centres undefined)
inactive: S. cerevisiae deletion strains, locus YJR066W, strain TOR1, stronger effect = lower value 0.868 | S. cerevisiae deletion strains, locus YJR075W, strain HOC1, stronger effect = lower value 1.05 | S. cerevisiae deletion strains, locus YKL068W, stronger effect = lower value 1.02 | S. cerevisiae deletion strains, locus YKL085W, strain MDH1 (second series), stronger effect = lower value 0.994 | S. cerevisiae deletion strains, locus YKL085W, strain MDH1, stronger effect = lower value 0.994 | S. cerevisiae deletion strains, locus YKL160W, strain elf1, stronger effect = lower value 0.966 | S. cerevisiae deletion strains, locus YKL190W, strain CNB1, stronger effect = lower value 1.06 | S. cerevisiae deletion strains, locus YKR001C, strain vps1, stronger effect = lower value 1 | S. cerevisiae deletion strains, locus YKR026C, strain gcn3, stronger effect = lower value 1.08 | S. cerevisiae deletion strains, locus YKR091W, strain srl3, stronger effect = lower value 1.07 | S. cerevisiae deletion strains, locus YLL001W, strain dnm1, stronger effect = lower value 0.935 | S. cerevisiae deletion strains, locus YLL026W, stronger effect = lower value 1.03 | S. cerevisiae deletion strains, locus YLR027C, strain aat2, stronger effect = lower value 0.997 | S. cerevisiae deletion strains, locus YLR039C, strain RIC1, stronger effect = lower value 0.868 | S. cerevisiae deletion strains, locus YLR058C, strain SHM2, stronger effect = lower value 1 | S. cerevisiae deletion strains, locus YLR102C, strain apc9, stronger effect = lower value 1.05 | S. cerevisiae deletion strains, locus YLR113W, strain HOG1, stronger effect = lower value 0.891 | S. cerevisiae deletion strains, locus YLR221C, strain rsa3, stronger effect = lower value 0.982 | S. cerevisiae deletion strains, locus YLR258W, strain gsy2, stronger effect = lower value 1 | S. cerevisiae deletion strains, locus YLR268W, strain sec22, stronger effect = lower value 0.959 | S. cerevisiae deletion strains, locus YLR320W, strain mms22, stronger effect = lower value 0.98 | S. cerevisiae deletion strains, locus YLR330W, strain CHS5, stronger effect = lower value 1.05 | S. cerevisiae deletion strains, locus YLR342W, strain FKS1 (second series), stronger effect = lower value 0.883 | S. cerevisiae deletion strains, locus YLR342W, strain FKS1, stronger effect = lower value 0.999 | S. cerevisiae deletion strains, locus YLR370C, strain arc18, stronger effect = lower value 1.04 | S. cerevisiae deletion strains, locus YLR418C, strain cdc73, stronger effect = lower value 1.07 | S. cerevisiae deletion strains, locus YML016C, strain PPZ1, stronger effect = lower value 1.04 | S. cerevisiae deletion strains, locus YML032C, strain rad52, stronger effect = lower value 0.912 | S. cerevisiae deletion strains, locus YML120C, strain ndi1, stronger effect = lower value 0.974 | S. cerevisiae deletion strains, locus YML124C, strain tub3, stronger effect = lower value 1.04 | S. cerevisiae deletion strains, locus YMR058W, strain fet3, stronger effect = lower value 0.992 | S. cerevisiae deletion strains, locus YMR078C, strain ctf18, stronger effect = lower value 1.05 | S. cerevisiae deletion strains, locus YMR129W, stronger effect = lower value 1.06 | S. cerevisiae deletion strains, locus YMR205C, strain PFK2, stronger effect = lower value 0.969 | S. cerevisiae deletion strains, locus YMR223W, strain ubp8, stronger effect = lower value 0.995 | S. cerevisiae deletion strains, locus YMR231W, strain pep5, stronger effect = lower value 1.05 | S. cerevisiae deletion strains, locus YMR263W, strain SAP30, stronger effect = lower value 1.07 | S. cerevisiae deletion strains, locus YMR307W, strain GAS1, stronger effect = lower value 0.91 | S. cerevisiae deletion strains, locus YNL067W, strain RPL9B, stronger effect = lower value 0.979 | S. cerevisiae deletion strains, locus YNL071W, strain lat1, stronger effect = lower value 1 | S. cerevisiae deletion strains, locus YNL153C, strain GIM3, stronger effect = lower value 0.971 | S. cerevisiae deletion strains, locus YNL183C, strain NPR1, stronger effect = lower value 0.842 | S. cerevisiae deletion strains, locus YNL209W, strain ssb2, stronger effect = lower value 0.984 | S. cerevisiae deletion strains, locus YNL233W, strain BNI4, stronger effect = lower value 1.07 | S. cerevisiae deletion strains, locus YNL248C, strain rpa49, stronger effect = lower value 0.983 | S. cerevisiae deletion strains, locus YNL250W, strain rad50, stronger effect = lower value 0.995 | S. cerevisiae deletion strains, locus YNL271C, strain bni1, stronger effect = lower value 1 | S. cerevisiae deletion strains, locus YNL307C, strain MCK1, stronger effect = lower value 1.03 | S. cerevisiae deletion strains, locus YNL322C, strain KRE1 (second series), stronger effect = lower value 0.933 | S. cerevisiae deletion strains, locus YNR049C, strain mso1, stronger effect = lower value 1.06 | S. cerevisiae deletion strains, locus YNR052C, strain pop2, stronger effect = lower value 0.929 | S. cerevisiae deletion strains, locus YOL006C, strain TOP1, stronger effect = lower value 0.948 | S. cerevisiae deletion strains, locus YOL012C, strain htz1 1.69 | S. cerevisiae deletion strains, locus YOL147C, strain pex11, stronger effect = lower value 1.04 | S. cerevisiae deletion strains, locus YOR001W, strain rrp6, stronger effect = lower value 0.986 | S. cerevisiae deletion strains, locus YOR061W, strain CKA2, stronger effect = lower value 0.955 | S. cerevisiae deletion strains, locus YOR069W, strain VPS5, stronger effect = lower value 1.02 | S. cerevisiae deletion strains, locus YOR070C, strain gyp1, stronger effect = lower value 0.982 | S. cerevisiae deletion strains, locus YOR080W, strain dia2, stronger effect = lower value 1.01 | S. cerevisiae deletion strains, locus YOR083W, strain WHI5, stronger effect = lower value 0.939 | S. cerevisiae deletion strains, locus YOR106W, strain vam3, stronger effect = lower value 0.933 | S. cerevisiae deletion strains, locus YOR136W, strain idh2, stronger effect = lower value 1.01 | S. cerevisiae deletion strains, locus YOR144C, strain elg1, stronger effect = lower value 0.989 | S. cerevisiae deletion strains, locus YOR265W, strain rbl2, stronger effect = lower value 1.03 | S. cerevisiae deletion strains, locus YOR270C, strain vph1, stronger effect = lower value 0.839 | S. cerevisiae deletion strains, locus YOR290C, strain snf2, stronger effect = lower value 0.916 | S. cerevisiae deletion strains, locus YOR316C, strain cot1, stronger effect = lower value 1.06 | S. cerevisiae deletion strains, locus YPL051W, strain arl3, stronger effect = lower value 0.935 | S. cerevisiae deletion strains, locus YPL078C, strain atp4, stronger effect = lower value 0.939 | S. cerevisiae deletion strains, locus YPL240C, strain hsp82, stronger effect = lower value 1.06 | S. cerevisiae deletion strains, locus YPL256C, strain CLN2, stronger effect = lower value 0.915 | S. cerevisiae deletion strains, locus YPR141C, strain kar3, stronger effect = lower value 1.07 | S. cerevisiae deletion strains, locus YPR163C, strain tif3, stronger effect = lower value 0.977 | S. cerevisiae deletion strains, locus YPR167C, strain met16, stronger effect = lower value 1.01 | S. cerevisiae deletion strains, strain wtn01, stronger effect = lower value 0.945 | S. cerevisiae strains, strain wild type, stronger effect = lower value 1
active: S. cerevisiae deletion strains, locus YKL009W, strain mrt4, stronger effect = lower value 0.776 | S. cerevisiae deletion strains, locus YLL041C, strain sdh2, stronger effect = lower value 1.08 [resistant] | S. cerevisiae deletion strains, locus YLR262C, strain YPT6 (second series), stronger effect = lower value 0.733 | S. cerevisiae deletion strains, locus YLR357W, strain rsc2, stronger effect = lower value 1.16 [resistant] | S. cerevisiae deletion strains, locus YLR371W, strain rom2, stronger effect = lower value 1.12 [resistant] | S. cerevisiae deletion strains, locus YLR384C, strain iki3, stronger effect = lower value 1.09 [resistant] | S. cerevisiae deletion strains, locus YMR125W, strain sto1, stronger effect = lower value 1.13 [resistant] | S. cerevisiae deletion strains, locus YNL298W, strain CLA4, stronger effect = lower value 0.88 | S. cerevisiae deletion strains, locus YOR184W, strain ser1, stronger effect = lower value 0.679 | S. cerevisiae deletion strains, locus YOR231W, strain MKK1, stronger effect = lower value 0.85 | S. cerevisiae deletion strains, locus YPL106C, strain sse1, stronger effect = lower value 1.22 [resistant] | S. cerevisiae deletion strains, locus YPL241C, strain CIN2, stronger effect = lower value 1.07 [resistant] | S. cerevisiae deletion strains, locus YPR119W, strain clb2, stronger effect = lower value 1.07 [resistant]
